Reference: PubChem BioAssay (Tox21)
Inconclusive results are not listed. Active and inactive are the calls of the source. The call rests on the fitted dose curve; in most records, active means well fitted activation curve with a large enough effect in the repeat runs; inconclusive means weak or mixed curves, or effect the other way; inactive means no such curve, though single readings can be large or run the other way.

Test: qHTS assay to identify small molecule agonists of the retinoic acid receptor (RAR) signaling pathway (AID 1159553)
Details: C3RL4 RARE luciferase reporter, agonist, 6 h; series mostly up to 73.3 µM; activation: at the top concentration
From the text: National Center for Advancing Translational Sciences [NCATS] NIH Chemical Genomics Center [NCGC] U.S. Environmental Protection Agency [EPA] National Institutes of Environmental Health Sciences [NIEHS] National Toxicology Program [NTP] Assay overview: All-trans Retinoic acid (atRA) is the potent natural metabolite of retinol and plays an important role in normal embryonic development and maintenance of cellular phenotype in adult animals. atRA is the activating ligand for the retinoic acid receptors (RARs) which form heterodimers with retinoid X receptors (RXRs) on the retinoic acid response element (RARE). Through activation of the RAR/RXRs nuclear receptors, atRA regulates the transcription of a large number of protein-coding genes and regulatory RNAs. Intracellular levels of atRA are controlled by the retinol signaling pathway (RSP) that regulates the biosynthesis and catabolism of atRA to maintain physiological levels. Chemicals that interfere with the RSP can cause abnormal intracellular levels of atRA and therefore are potential developmental toxicants. To assess compounds for the potential adverse effect on embryonic development through interfering with retinol signaling, a cell-based RARE luciferase reporter gene assay was used. C3RL4 cell line (OARSA/CFSAN/FDA, Laurel, MD) was used to screen Tox21 10K compound library for identifying activators of the RSP.
Assay Protocol Summary: C3RL4 cells were seeded at 1,000/well in 5 uL of assay medium into white solid 1,536-well tissue culture plates (Greiner Bio-One North America Inc. Monroe, NC) using a Multidrop Combi (Thermo Scientific, Waltham, MA) dispenser. After incubation at 37 C and 5% CO2 for an overnight, 23 nL of compounds dissolved in DMSO, positive control or DMSO only were transferred by a Pintool station (Kalypsys, San Diego, CA). After 6 hr incubation at 37 C and 5% CO2, 5 uL of Amplite Luciferase reagent (AAT Bioquest Inc. Sunnyvale, CA) was added to each assay plate using a Flying Reagent Dispenser (FRD) (Aurora Discovery, San Diego, CA). Luminescence was quantified on a ViewLux plate reader (PerkinElmer, Waltham, MA) after 30 min incubation at room temperature.
On the % scale 0 is the no-effect control and ±100 the full control effect; potency means the concentration at half of the fitted maximal effect.

Structure (SMILES)	activation	Potency
CN(C)CC/C=C1/c2ccccc2COc2ccc(CC(=O)O)cc21	0.958% (inactive)	
O=C(O)[C@H](O)c1ccccc1	-3.76% (inactive)	
C=CCCCCCCCC	0.406% [at 94.8 µM] (inactive)	
CO/N=C(/C(=O)N[C@@H]1C(=O)N2C(C(=O)[O-])=C(C[n+]3ccn4ncccc43)CS[C@H]12)c1nsc(N)n1	1.29% (inactive)	
C/C=C(\C)C(=O)OCCc1ccccc1		27.3 µM (active)
O=Cc1cc2ccccc2o1	6.67% (inactive)	
O=NN(CCCl)C(=O)NC1CCCCC1	-0.0728% (inactive)	
C#CCN[C@@H]1CCc2ccccc21	1.11% (inactive)	
O=C1CCCCO1	-1.2% (inactive)	
CCn1cc(C(=O)O)c(=O)c2cnc(N3CCCC3)nc21	1.53% [at 8.36 µM] (inactive)	
CC(C)[C@H]1CC[C@H](C)C[C@@H]1O	0.482% [at 94.8 µM] (inactive)	
CCC(C)C(C)=O (stereo not given)	0.27% (inactive)	
CCN(CC)CCN	4.43% (inactive)	
CCCCCCCCCCCCCCCCCC#N	-1.43% [at 94.8 µM] (inactive)	
C=CCN1C[C@H](C(=O)N(CCCN(C)C)C(=O)NCC)C[C@@H]2c3cccc4[nH]cc(c34)C[C@H]21	-0.505% (inactive)	
CC(C)CO	0.666% [at 94.8 µM] (inactive)	
CCC/C=C(\C=O)CC	6.82% (inactive)	
CCO[Si](CC)(OCC)OCC	0.656% (inactive)	
c1ccc(B(c2ccccc2)c2ccccc2)cc1		54.4 µM (active)
CC(Oc1cc(Cl)ccc1Cl)C(=O)O (stereo not given)	-2.9% (inactive)	

Structure (SMILES)	activation	Potency
Cc1ccc(C(=O)O)cc1[N+](=O)[O-]	0.441% (inactive)	
C=C(C)c1cccc(C(C)(C)N=C=O)c1	1.05% (inactive)	
O=C(O)CCCCCC(=O)O	1.09% [at 94.8 µM] (inactive)	
CC(N)CCCC(C)(C)O (stereo not given)	0.904% (inactive)	
C=CCCCC	-1.41% [at 94.8 µM] (inactive)	
COc1cc2c(cc1OC)C(=O)C(CC1CCN(Cc3ccccc3)CC1)C2 (stereo not given)	0.0009% (inactive)	
Cc1ncc([N+](=O)[O-])n1CC(C)O (stereo not given)	-1.36% (inactive)	
Cc1c(Cl)cccc1Cl	-1.67% (inactive)	
CN1C[C@@H]2C[C@H]1CN2c1cc2c(cc1F)c(=O)c(C(=O)O)cn2C1CC1	-4.3% [at 34.3 µM] (inactive)	
CC(O)CC(C)O (stereo not given)	-2.12% (inactive)	
CC(=O)OC(C)=O	-2.46% [at 94.8 µM] (inactive)	
O/N=C/C=N/O	-0.685% (inactive)	
O=C(NCN1CCOCC1)c1cnccn1	-0.181% (inactive)	
CCN1CCCC1CN (stereo not given)	0.333% (inactive)	
C=Cc1ccc(C(C)(C)C)cc1	1.05% (inactive)	
CC(C)OC(=O)CCC(=O)OC(C)C	-5.3% (inactive)	
CC1c2ccccc2CN1NC(=O)c1ccc(Cl)c(S(N)(=O)=O)c1 (stereo not given)	0.244% (inactive)	
Cc1cc(-c2ccccc2)nnc1NCCN1CCOCC1	0.938% (inactive)	
CCC(=O)CC	-0.0573% (inactive)	
CC1CCc2c(N3CCC(O)CC3)c(F)cc3c(=O)c(C(=O)O)cn1c23 (stereo not given)	-4.36% (inactive)	
